Screening data: PubChem, National Center for Advancing Translational Sciences (NCATS)
ATXN viability: viability counter-screen for ATXN expression inhibitors | AID 651635 | S2 cells (HEK-293 line with an ATXN2-luciferase reporter) viability, CellTiter-Fluor protease fluorescence, 24 h | Potency, µM (highest dose often 56.7 µM), actives largely listed as cytotoxic | actives 0.49% (n = 400,000); also: nearly all actives have a fitted effect of over 40% in size
HT1080-NT tox: kills 2HG-producing HT-1080-NT fibrosarcoma cells | HT-1080-NT fibrosarcoma viability, CellTiter-Glo ATP luminescence, 48 h | Potency, µM (titrated, usually from 46.1 µM), most hits filed as cytotoxic | actives 1.6% (n = 360,000);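 also: NT is the 2HG producing partner of a matched IDH1 knockdown line; nearly all actives have a fitted effect of over 55% in size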
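Viability by CellTiter-Glo luminescence after 48 h compound exposure at 37C of HT-1080-NT cells (750/well, RPMI, 5% FBS). % activity scaled between DMSO wells and medium-only wells, then curve-fitted and categorized by curve class.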
KB-3-1 cytotox: kills parental KB-3-1 adenocarcinoma cells. Potency, µM (doses to about 46.1 µM), hits mostly cytotoxic. actives 1.4% (n = 400,000). KB-3-1 viability, CellTiter-Glo ATP luminescence, 72 h; also: nearly all actives have a fitted effect of over 60% in size
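Here the drug-naive KB-3-1 line serves as comparator for MDR sub-line selectivity; cells received compound titrations, 72 h at 37 °C, then CellTiter-Glo readout.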
KB-V1 cytotox: KB-V1 MDR subline cytotoxicity; Potency, µM (top dose mostly 46.1 µM), most hits filed as cytotoxic; KB-V1 MDR cells viability, CellTiter-Glo, 72 h; actives 3.4% (n = 400,000); AID 1347076; also: nearly all actives have a fitted effect of over 60% in size
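In this primary screen, KB-V1 cells overexpressing P-gp are incubated with library compounds (lowest to highest concentration) for 72 h at 37 degrees C before a luminescent ATP viability read.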
HT1080 IDH1KD tx: kills HT-1080 cells with IDH1 knockdown | actives 2% (n = 360,000) | Potency, µM (highest dose often 46.1 µM), hits mostly cytotoxic | AID 686971 | HT-1080 IDH1 knockdown viability, ATP luminescence, 48 h
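In this qHTS, HT-1080 cells depleted of IDH1 are exposed for 48 h at 37 °C to compound titrations. Toxicity is scored from CellTiter-Glo luminescence, with DMSO as full viability and medium alone as none.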
ATXN2 expr inh: reduces ATXN2 reporter expression in HEK-293 cells | Potency, µM (series often up to 57 µM), actives largely listed as inhibitors | actives 0.72% (n = 360,000) | HEK-293 ATXN2-luciferase reporter, luminescence, 24 h; also: nearly all actives have a fitted effect of over 55% in size
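qHTS (up to 57 uM final) was run with 24 h compound exposure of reporter cells at 37 °C. Each well was multiplexed: SteadyGlo luminescence measured ATXN2-luciferase expression after a fluorogenic Gly-Phe-AFC viability readout (25 uM final).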
Large screens that a line does not name were inactive. An excerpt weighted towards active compounds, which were near 6.2% of everything screened. Calls follow the shape of the dose curve; as a rule, active = well fitted curve in the direction sought with a large enough effect; inconclusive = small, poorly fitted or top-dose-only effect, or another doubt; inactive = no such curve, though single readings can be large; an effect the other way counts as inactive or inconclusive.

Cc1ccc2oc(=O)c3cc(C(=O)Nc4cccc(C#N)c4)sc3c2c1	none (no result: HT1080-NT tox, HT1080 IDH1KD tx)
COc1ccc(NC(=S)c2ccncc2)cc1	KB-3-1 cytotox inconclusive, KB-V1 cytotox 18µM
C(=NN=C1c2ccccc2-c2ccccc21)c1c[nH]c2ccccc12	ATXN viability 19µM, KB-3-1 cytotox inconclusive, KB-V1 cytotox 23µM, HT1080 IDH1KD tx inconclusive
Cc1ccc(Nc2cc(-c3cccc(N4C(=O)c5ccccc5C4=O)c3)ncn2)cc1NS(C)(=O)=O	none (no result: ATXN viability, HT1080-NT tox, KB-3-1 cytotox, KB-V1 cytotox, HT1080 IDH1KD tx)
O=C(CSc1nc2ccccc2c(=O)n1NC(=O)Cc1ccccc1)NCc1ccco1	KB-V1 cytotox 18µM
COc1cc(Nc2ncc3c(n2)CCN(Cc2cccc(C)c2)C3)cc(OC)c1	ATXN viability inconclusive, KB-3-1 cytotox inconclusive, KB-V1 cytotox inconclusive (no result: HT1080-NT tox, HT1080 IDH1KD tx)
O=C(Nc1ccc(S(=O)(=O)NC2=NCCCCC2)cc1)c1ccc(Cl)c([N+](=O)[O-])c1	HT1080-NT tox inconclusive
CCC(=O)N1c2ccc(S(=O)(=O)CCC(=O)NCc3ccc(OC)cc3)cc2CC1C (centres undefined)	none (no result: HT1080-NT tox, HT1080 IDH1KD tx)
CCCC(=O)Nc1ccc(C(=O)NCCc2ccc(F)cc2)cc1	KB-V1 cytotox 15µM
COc1ccc(C(=O)NNC(=O)c2ccccn2)cc1	ATXN viability inconclusive, HT1080-NT tox 21µM, KB-3-1 cytotox inconclusive, HT1080 IDH1KD tx 18µM (no result: ATXN2 expr inh)
O=C(NCc1ccc(F)cc1)c1cc(C2CCCCN2C(=O)c2ccccc2)on1 (centres undefined)	none
COc1cccc(/C=N/NC(=O)c2ccc(=O)n(C)c2)c1O	HT1080-NT tox inconclusive, HT1080 IDH1KD tx inconclusive, ATXN2 expr inh 15µM (no result: ATXN viability)
Cc1cc(C)nc(Nc2nc(C(N)Cc3ccc(Cl)cc3)cs2)n1 (centres undefined)	ATXN viability inconclusive, HT1080-NT tox 20.6µM, KB-V1 cytotox inconclusive, HT1080 IDH1KD tx 14.6µM, ATXN2 expr inh inconclusive
Cc1noc(C)c1NC(=O)N(C)C[C@@H]1Oc2ncc(Br)cc2C(=O)N([C@@H](C)CO)C[C@@H]1C	none
c1ccc(CCNc2nc(-c3ccncc3)nc3ccccc23)cc1	HT1080-NT tox inconclusive, KB-3-1 cytotox inconclusive, KB-V1 cytotox 15µM, HT1080 IDH1KD tx 4.1µM, ATXN2 expr inh inconclusive
COc1cc(C(=O)NNC(=O)c2ccc3ccccc3n2)cc(OC)c1OC	HT1080-NT tox inconclusive, KB-3-1 cytotox inconclusive, HT1080 IDH1KD tx inconclusive, ATXN2 expr inh inconclusive
O=C(c1ccc(Br)cc1)C(CN1CCOCC1)c1ccccc1 (centres undefined)	HT1080-NT tox 10µM, KB-3-1 cytotox inconclusive, KB-V1 cytotox inconclusive, HT1080 IDH1KD tx 7.3µM, ATXN2 expr inh 27µM (no result: ATXN viability)
CCCCCCCCN1C(=O)[C@H](CC(=O)N2CCN(C(=O)OCC)CC2)C[C@@]2(C(=O)OCC)CCCC=C12	ATXN viability inconclusive, HT1080-NT tox inconclusive, KB-V1 cytotox inconclusive, HT1080 IDH1KD tx inconclusive, ATXN2 expr inh inconclusive
CCCCCn1c(=O)[nH]c2cc(C(=O)NCc3ccc(F)cc3)ccc2c1=O	none (no result: HT1080-NT tox, HT1080 IDH1KD tx)
COc1ccccc1-n1cc(CN2CCC3(CCC(CNC(=O)c4ccccc4)O3)CC2)cn1 (centres undefined)	none (no result: HT1080-NT tox, KB-3-1 cytotox, KB-V1 cytotox, HT1080 IDH1KD tx, ATXN2 expr inh)
Cc1ccc(-n2ncc(C(=O)NCc3cccs3)c2C2CCN(C(=O)OC(C)(C)C)CC2)cc1	none (no result: ATXN viability, HT1080-NT tox, HT1080 IDH1KD tx, ATXN2 expr inh)
Cc1ccc(C)c(S(=O)(=O)N2CCN(C(=O)C3CCN(C(=O)c4ccc(F)cc4)CC3)CC2)c1	KB-V1 cytotox 7.3µM
COc1cccc(NC(=O)c2ccc(NC(=O)C(C)(C)C)cc2)c1	KB-V1 cytotox 23µM
Cc1cc(C)c(NC(=O)C(C)n2c(=O)cc(C)c3c(C)nn(-c4ccccc4)c32)c(C)c1 (centres undefined)	none (no result: HT1080-NT tox, HT1080 IDH1KD tx)
COc1ccc2c(C)nc(Nc3nc(C)c(C)c(=O)[nH]3)nc2c1	HT1080-NT tox inconclusive, KB-3-1 cytotox 3.66µM, KB-V1 cytotox 7.31µM, HT1080 IDH1KD tx inconclusive
NC(=S)N/N=C/c1cccc(Br)c1	KB-3-1 cytotox inconclusive, KB-V1 cytotox 8.2µM
Cc1nc([N+](=O)[O-])c(Sc2nc3ccccc3[nH]2)n1Cc1ccccc1	ATXN viability inconclusive
Cc1cc(C)c2nc(C)cc(N/N=C/c3ccc(O)cc3)c2c1	ATXN viability inconclusive, HT1080-NT tox 5.17µM, KB-3-1 cytotox inconclusive, KB-V1 cytotox inconclusive, HT1080 IDH1KD tx 5.8µM, ATXN2 expr inh inconclusive
C=CCn1c(CCNC(=O)c2ccc(Cl)c(Cl)c2)nnc1SCCOc1ccc(OC)cc1	HT1080-NT tox inconclusive, KB-V1 cytotox 5.2µM, HT1080 IDH1KD tx inconclusive
O=[N+]([O-])c1ccccc1C=NNc1ccccc1	HT1080-NT tox inconclusive, HT1080 IDH1KD tx inconclusive
CCc1ccc2nc(N3C(=O)C(O)=C(C(=O)c4ccco4)C3c3cccs3)sc2c1 (centres undefined)	KB-3-1 cytotox inconclusive, KB-V1 cytotox 5.8µM
O=c1c(S(=O)(=O)c2ccccc2)cn(Cc2ccc(F)cc2)c2cc(N3CCOCC3)c(F)cc12	none (no result: ATXN viability, HT1080-NT tox, HT1080 IDH1KD tx, ATXN2 expr inh)
Oc1cccc2[nH]ccc12	none (no result: HT1080-NT tox, KB-3-1 cytotox, KB-V1 cytotox, HT1080 IDH1KD tx)
CS(=O)(=O)c1ccc(Nc2nc(C(N)Cc3ccc(C(F)(F)F)cc3)cs2)cc1 (centres undefined)	HT1080-NT tox 18µM, KB-3-1 cytotox inconclusive, KB-V1 cytotox inconclusive, HT1080 IDH1KD tx inconclusive, ATXN2 expr inh inconclusive
CCOC(=O)c1cc(-c2cccc(O)c2)oc1C	ATXN viability inconclusive, HT1080 IDH1KD tx inconclusive
Cc1cccc(-n2c(SCC(N)=O)nc3c(c2=O)C2(CCCC2)Cc2ccccc2-3)c1	HT1080-NT tox inconclusive, KB-3-1 cytotox inconclusive, KB-V1 cytotox 3.3µM, HT1080 IDH1KD tx inconclusive
COc1cc(/C=N/NC(=O)c2ccncc2)ccc1Oc1ccc([N+](=O)[O-])cn1	none
OC1CCCN(Cc2c3ccccc3cc3ccccc23)C1 (centres undefined)	HT1080-NT tox inconclusive, KB-V1 cytotox inconclusive, HT1080 IDH1KD tx inconclusive, ATXN2 expr inh 18µM
CCOc1c(N2CCOCC2)cnn(C)c1=O	none (no result: HT1080-NT tox, KB-3-1 cytotox, KB-V1 cytotox, HT1080 IDH1KD tx)
O=C(Nc1ccc(C(=O)N2CCCC2)cc1)C1CC1	none
